The source of these data is the supplement of paper PMC7530171.

Structures can show the parent of a compound that is named as a salt. ± gives the standard deviation.

The test concerns THP-1 macrophages infected with Mycobacterium tuberculosis H37Rv. Description: intracellular M.tb growth inhibition relative to DMSO (0) and 4 uM bedaquiline (100); higher = stronger inhibition of intracellular bacterial growth. As to conditions: 10 µM; 4 days. As for the experimental part:
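OICR kinase inhibitor library screened in duplicate at 10 uM against THP-1 macrophages (PMA-differentiated) infected with M. tuberculosis H37Rv-pTEC27 (tdTomato RFP), 4 days at 37 C. Rows with complete host cell loss (placeholder inhibition 0, cell loss 100) were removed.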
For `COc1cc2nccc(Oc3ccc(NC(=O)NC4CC4)c(Cl)c3)c2cc1C(N)=O`, the “intracellular M.tb growth inhibition” value was -42.3 ± 140%. As for `CCCCCCCC(=O)OCCOC(=O)CCCCCCC` [Dioctanoylglycol], the figure is 0.763 ± 3%; as for `FC(F)c1nc2ccccc2n1-c1nc(N2CCOCC2)nc(N2CCOCC2)n1`, -26.3 ± 5.5%.

For `COc1cc2nccc(Oc3ccc(NC(=O)C4(C(=O)Nc5ccc(F)cc5)CC4)cc3)c2cc1OC`, the “intracellular M.tb growth inhibition” value is 94.8 ± 23%. As for `NS(=O)(=O)c1ccc(Nc2nc(OCC3CCCCC3)c3[nH]cnc3n2)cc1`, the “intracellular M.tb growth inhibition” value is 15.4 ± 41%. With `CCN(CC)CCCCN1c2ccccc2Oc2ccc(Cl)cc21` [10-DEBC hydrochloride], the “intracellular M.tb growth inhibition” value came out at 123 ± 1.9%. Turning to `CCN1/C(=C/C(C)=O)Sc2ccc(OC)cc21`, the “intracellular M.tb growth inhibition” value was -98.4 ± 120%. With `COc1cc(N2CCC(N3CCN(C)CC3)CC2)ccc1Nc1ncc(Cl)c(Nc2ccccc2S(=O)(=O)C(C)C)n1`, the “intracellular M.tb growth inhibition” value is -4.08 ± 19%.

With `NCc1ccc(Nc2ncc(F)c(Nc3ccccc3)n2)cc1` [Dianilinopyrimidine_01], the “intracellular M.tb growth inhibition” value is 99.2 ± 230%. With `CC(C)(C)n1nc(-c2cccc3ccccc23)c2c(N)ncnc21` [1-Naphthyl PP1], the “intracellular M.tb growth inhibition” value turned out to be 21.2 ± 3.2%.

On to `Cn1cnc2c(F)c(Nc3ccc(Br)cc3Cl)c(C(=O)NOCCO)cc21`, for which the “intracellular M.tb growth inhibition” value was 6.79 ± 5.7%. In the case of `CCn1c(-c2nonc2N)nc2c(C#CC(C)(C)O)ncc(OC[C@H]3CCCNC3)c21`, the “intracellular M.tb growth inhibition” value was -124 ± 170%. On to `COc1cc2ncnc(Nc3ccc(O)c(Br)c3)c2cc1OC`, for which the “intracellular M.tb growth inhibition” value is 13.5 ± 42%.

Take `COc1ccc(Cl)cc1NC(=O)Nc1cc(C)nc2ccccc12`: the “intracellular M.tb growth inhibition” value worked out at 59.1 ± 9.6%. As for `CNC(=O)c1cc(Oc2ccc(NC(=O)Nc3ccc(Cl)c(C(F)(F)F)c3)c(F)c2)ccn1`, the figure is 50.6 ± 65%; as for `COc1ccc(S(=O)(=O)N(C(C)=O)c2ccccc2/C=C/c2cc[n+]([O-])cc2)cc1`, -316 ± 310%.

Consider `C[C@]1(O)C[C@@H](c2nc(-c3ccc4ccc(-c5ccccc5)nc4c3)c3c(N)nccn32)C1`, for which the “intracellular M.tb growth inhibition” value was 39.2 ± 24%. As for `Nc1cccc(-c2cc3c(Oc4cccc(O)c4)ncnc3[nH]2)c1`, the figure is -14.2 ± 26%. `Nc1ccc(-c2cccc3c(=O)cc(N4CCOCC4)oc23)cc1`: the “intracellular M.tb growth inhibition” value is -49 ± 35%. Consider `COc1cc2nccc(Oc3ccc(NC(=O)Nc4cc(C)on4)c(Cl)c3)c2cc1OC`, for which the “intracellular M.tb growth inhibition” value is -5.89 ± 83%. For `Cn1c(=O)n(-c2ccc(C(C)(C)C#N)cc2)c2c3cc(-c4cnc5ccccc5c4)ccc3ncc21`, the “intracellular M.tb growth inhibition” value came to 26.6 ± 26%. Consider `O=c1[nH]nc(Sc2ncc([N+](=O)[O-])s2)n1-c1ccc2c(c1)OCCO2`, for which the “intracellular M.tb growth inhibition” value is -22.3 ± 6%. With `Cc1ccc(NC(=O)c2cccc(N(C)C)c2)cc1NC(=O)c1ccc(O)cc1`, the “intracellular M.tb growth inhibition” value came out at 36 ± 37%.

With `O=c1cc(N2CCOCC2)oc2c(-c3ccccc3)cccc12`, the “intracellular M.tb growth inhibition” value is -0.768 ± 100%. As to `COc1cc2ncnc(-n3nc(-c4ccccn4)nc3N)c2cc1OC`, the “intracellular M.tb growth inhibition” value was -77 ± 180%. On to `NS(=O)(=O)c1nn2cc(-c3ccccc3)nc2s1`, for which the “intracellular M.tb growth inhibition” value amounted to 42.3 ± 16%. As for `O=C1C(Cl)=C(NCCN2CCOCC2)C(=O)c2ncccc21`, the figure is -3.64 ± 5.1%; as for `O=C1NC(=O)[C@@H](c2cn3c4c(cccc24)CCC3)[C@@H]1c1c[nH]c2ccccc12`, -118 ± 200%; as for `COc1nccc(-c2c(-c3ccc(F)cc3)ncn2C2CCNCC2)n1`, -58.3 ± 93%. As for `NC(=O)c1ccc2[nH]ccc2c1`, the figure is 10.6 ± 2.2%; as for `NC(=O)c1ccc(-c2nc(-c3ccc4c(c3)OCCO4)c(-c3ccccn3)[nH]2)cc1`, -106 ± 81%.

Turning to `O=C(O)c1ccc2c(c1)nc(Nc1cccc(Cl)c1)c1ccncc12`, the “intracellular M.tb growth inhibition” value is -112 ± 130%. As to `CN(C)S(=O)(=O)c1ccc2c(c1)/C(=C/c1cc3c([nH]1)CCCC3)C(=O)N2`, the “intracellular M.tb growth inhibition” value is -51.7 ± 62%.

On to `Cn1cnc2c(NCc3ccccc3)nc(NCCO)nc21` [Olomoucine], for which the “intracellular M.tb growth inhibition” value is -10.5 ± 23%.

With `C=CC[C@@H]1/C=C(\C)C[C@H](C)C[C@H](OC)[C@H]2O[C@@](O)(C(=O)C(=O)N3CCCC[C@H]3C(=O)O[C@H](/C(C)=C/[C@@H]3CC[C@@H](O)[C@H](OC)C3)[C@H](C)[C@@H](O)CC1=O)[C@H](C)C[C@@H]2OC`, the “intracellular M.tb growth inhibition” value turned out to be 42 ± 7.7%. As for `C/C(=N\N=C(N)N)c1ccc(NC(=O)c2cc3cccc([N+](=O)[O-])c3[nH]2)cc1`, the figure is -73 ± 67%.
